What all share (assay): log2 fold change, soluble protein after heating vs DMSO (PISA); higher = thermal stabilisation; K562 lysate, 10 uM; active = over 0.2 and 3.5 SD of the protein, either way, in both replicates (recomputed)
Compound in assay [1]: NCC(=O)Nc1ccc(-n2nc(C(F)(F)F)cc2-c2ccc3c(ccc4ccccc43)c2)cc1
Put shortly: (§1)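 A 30 min treatment with 10 μM compound was applied to crude K562 extract at 1 mg/mL protein in PBS pH 7.4 with 1 mM MgCl2. Heating for 3 min spanned 48°C-58°C, after which aliquots were pooled, adjusted to 0.5% NP-40 at 4°C and spun at 21,000xg for 90 min. TMTpro 16plex LC-MS/MS of the supernatant, with channel sums equalised, gave values recorded as log-two fold change in thermal stability against solvent controls, from duplicates.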

Compound in another assay: O=C(CCCCCCC(=O)Nc1ccccc1)NO [vorinostat]
Put shortly:
as §1

Compound in the next assay: O=C(O)c1ccc2c(c1)nc(Nc1cccc(Cl)c1)c1ccncc12 [silmitasertib]
Put shortly: as §1

Compound in assay [2]: O=C1NC(=O)C(c2cnc3ccccn23)=C1c1cn2c3c(cc(F)cc13)CN(C(=O)N1CCCCC1)CC2
Put shortly:
as §1

Compound in another assay: c1cn2cc(-c3ccc4cn[nH]c4c3)nc(Nc3ccc(N4CCOCC4)cc3)c2n1 [entospletinib]
Put shortly: as §1

About 8,800 targets were measured; listed, in parts, are those with a hit and a random draw of the rest. About 0.5% of all pairs of compound and target were hits. Unmarked numbers belong to inactive results.

Sequence of UniProt O00139 (O00139 whole entry, looked up): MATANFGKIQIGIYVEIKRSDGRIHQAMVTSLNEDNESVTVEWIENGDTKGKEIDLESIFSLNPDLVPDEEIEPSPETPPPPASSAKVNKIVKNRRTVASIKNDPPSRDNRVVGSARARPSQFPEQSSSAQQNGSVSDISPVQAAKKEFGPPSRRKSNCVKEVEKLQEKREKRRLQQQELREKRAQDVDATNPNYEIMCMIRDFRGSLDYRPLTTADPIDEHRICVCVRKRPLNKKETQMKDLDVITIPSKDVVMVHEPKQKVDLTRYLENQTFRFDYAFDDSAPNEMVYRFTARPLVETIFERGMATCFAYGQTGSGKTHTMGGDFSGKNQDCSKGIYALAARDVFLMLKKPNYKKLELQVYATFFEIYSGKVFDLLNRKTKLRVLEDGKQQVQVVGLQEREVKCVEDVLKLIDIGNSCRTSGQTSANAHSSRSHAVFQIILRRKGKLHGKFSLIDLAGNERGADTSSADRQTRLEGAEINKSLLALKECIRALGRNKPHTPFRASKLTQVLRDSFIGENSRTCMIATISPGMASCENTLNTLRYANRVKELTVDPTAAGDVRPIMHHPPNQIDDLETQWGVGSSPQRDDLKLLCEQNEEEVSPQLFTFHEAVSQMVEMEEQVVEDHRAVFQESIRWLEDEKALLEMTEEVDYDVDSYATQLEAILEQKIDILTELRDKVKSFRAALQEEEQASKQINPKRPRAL
Sequence of UniProt P01116 (P01116 whole entry, looked up): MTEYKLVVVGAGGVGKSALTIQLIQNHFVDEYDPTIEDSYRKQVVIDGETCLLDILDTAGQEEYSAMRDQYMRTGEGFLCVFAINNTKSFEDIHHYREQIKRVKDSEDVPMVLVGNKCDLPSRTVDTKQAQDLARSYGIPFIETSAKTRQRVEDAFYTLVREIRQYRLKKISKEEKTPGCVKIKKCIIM
Sequence of UniProt Q8N3R9 (Q8N3R9 whole entry, looked up): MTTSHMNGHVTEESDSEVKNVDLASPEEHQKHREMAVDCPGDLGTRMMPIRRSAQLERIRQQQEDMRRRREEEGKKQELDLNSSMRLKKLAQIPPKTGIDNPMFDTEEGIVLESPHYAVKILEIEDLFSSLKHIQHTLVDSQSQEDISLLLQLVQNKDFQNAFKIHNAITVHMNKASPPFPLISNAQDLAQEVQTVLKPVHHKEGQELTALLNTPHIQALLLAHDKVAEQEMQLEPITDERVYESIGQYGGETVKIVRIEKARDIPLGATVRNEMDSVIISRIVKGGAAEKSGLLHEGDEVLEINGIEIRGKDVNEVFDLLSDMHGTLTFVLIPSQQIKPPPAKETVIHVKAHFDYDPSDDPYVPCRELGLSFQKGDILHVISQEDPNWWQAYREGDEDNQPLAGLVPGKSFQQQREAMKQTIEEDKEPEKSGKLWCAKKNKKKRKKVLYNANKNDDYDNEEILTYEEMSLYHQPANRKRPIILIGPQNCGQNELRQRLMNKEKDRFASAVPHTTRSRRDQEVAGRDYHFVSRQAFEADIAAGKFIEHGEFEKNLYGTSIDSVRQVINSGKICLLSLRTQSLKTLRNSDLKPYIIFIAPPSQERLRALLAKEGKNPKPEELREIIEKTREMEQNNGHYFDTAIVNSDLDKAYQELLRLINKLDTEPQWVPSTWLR
Sequence of UniProt Q9Y448 (Q9Y448 whole entry, looked up): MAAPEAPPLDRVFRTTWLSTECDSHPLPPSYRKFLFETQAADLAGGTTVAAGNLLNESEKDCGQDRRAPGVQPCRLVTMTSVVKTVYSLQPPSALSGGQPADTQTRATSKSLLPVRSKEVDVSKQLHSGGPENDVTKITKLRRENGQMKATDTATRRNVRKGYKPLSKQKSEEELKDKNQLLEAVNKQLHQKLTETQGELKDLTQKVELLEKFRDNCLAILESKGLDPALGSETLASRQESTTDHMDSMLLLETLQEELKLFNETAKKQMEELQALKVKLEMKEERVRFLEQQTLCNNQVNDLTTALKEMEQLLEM
Sequence of UniProt Q9BW19 (Q9BW19 whole entry, looked up): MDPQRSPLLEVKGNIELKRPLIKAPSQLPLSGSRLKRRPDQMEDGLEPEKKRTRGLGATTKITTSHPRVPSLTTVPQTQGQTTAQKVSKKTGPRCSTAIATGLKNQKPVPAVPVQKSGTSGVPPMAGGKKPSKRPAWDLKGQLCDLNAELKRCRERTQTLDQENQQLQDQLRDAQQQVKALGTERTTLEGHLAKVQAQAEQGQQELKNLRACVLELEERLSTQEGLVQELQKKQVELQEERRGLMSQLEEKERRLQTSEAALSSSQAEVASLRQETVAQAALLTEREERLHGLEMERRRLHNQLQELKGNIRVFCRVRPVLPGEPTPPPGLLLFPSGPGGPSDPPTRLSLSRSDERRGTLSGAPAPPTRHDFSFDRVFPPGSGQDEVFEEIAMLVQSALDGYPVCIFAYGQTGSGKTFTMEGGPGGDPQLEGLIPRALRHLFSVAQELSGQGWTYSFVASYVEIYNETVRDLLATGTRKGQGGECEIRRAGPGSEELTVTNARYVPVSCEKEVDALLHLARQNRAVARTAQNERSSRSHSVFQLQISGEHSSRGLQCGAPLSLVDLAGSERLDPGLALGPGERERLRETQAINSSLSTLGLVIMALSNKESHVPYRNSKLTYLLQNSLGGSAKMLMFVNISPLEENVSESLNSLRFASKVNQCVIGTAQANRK
Sequence of UniProt Q66K74 (Q66K74 whole entry, looked up): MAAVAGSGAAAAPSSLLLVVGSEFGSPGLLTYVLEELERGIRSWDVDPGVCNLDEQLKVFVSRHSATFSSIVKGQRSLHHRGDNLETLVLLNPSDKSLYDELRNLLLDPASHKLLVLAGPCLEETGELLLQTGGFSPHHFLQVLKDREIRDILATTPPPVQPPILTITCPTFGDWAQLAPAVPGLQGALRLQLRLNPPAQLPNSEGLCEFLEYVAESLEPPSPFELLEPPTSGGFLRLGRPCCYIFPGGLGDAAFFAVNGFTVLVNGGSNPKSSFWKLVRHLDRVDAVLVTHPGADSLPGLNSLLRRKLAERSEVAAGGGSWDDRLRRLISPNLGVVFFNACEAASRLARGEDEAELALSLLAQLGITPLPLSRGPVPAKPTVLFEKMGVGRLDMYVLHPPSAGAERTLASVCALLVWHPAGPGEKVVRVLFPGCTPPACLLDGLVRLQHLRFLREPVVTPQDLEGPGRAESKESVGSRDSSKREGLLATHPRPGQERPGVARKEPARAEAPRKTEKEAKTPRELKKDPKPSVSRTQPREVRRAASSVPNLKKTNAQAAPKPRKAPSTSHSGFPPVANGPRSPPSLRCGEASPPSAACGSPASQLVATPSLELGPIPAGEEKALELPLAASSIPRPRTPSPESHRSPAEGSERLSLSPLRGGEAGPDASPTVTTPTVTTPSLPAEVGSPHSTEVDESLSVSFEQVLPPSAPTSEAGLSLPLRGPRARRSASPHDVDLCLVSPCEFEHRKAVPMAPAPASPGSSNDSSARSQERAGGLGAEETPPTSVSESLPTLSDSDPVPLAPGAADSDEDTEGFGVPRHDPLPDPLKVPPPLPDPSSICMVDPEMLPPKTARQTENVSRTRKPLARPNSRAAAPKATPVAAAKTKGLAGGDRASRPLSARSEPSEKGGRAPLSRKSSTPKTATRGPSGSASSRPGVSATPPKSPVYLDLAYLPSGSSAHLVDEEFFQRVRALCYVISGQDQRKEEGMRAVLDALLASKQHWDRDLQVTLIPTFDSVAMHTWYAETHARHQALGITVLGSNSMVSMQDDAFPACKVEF
Sequence of UniProt P83369 (P83369 whole entry, looked up): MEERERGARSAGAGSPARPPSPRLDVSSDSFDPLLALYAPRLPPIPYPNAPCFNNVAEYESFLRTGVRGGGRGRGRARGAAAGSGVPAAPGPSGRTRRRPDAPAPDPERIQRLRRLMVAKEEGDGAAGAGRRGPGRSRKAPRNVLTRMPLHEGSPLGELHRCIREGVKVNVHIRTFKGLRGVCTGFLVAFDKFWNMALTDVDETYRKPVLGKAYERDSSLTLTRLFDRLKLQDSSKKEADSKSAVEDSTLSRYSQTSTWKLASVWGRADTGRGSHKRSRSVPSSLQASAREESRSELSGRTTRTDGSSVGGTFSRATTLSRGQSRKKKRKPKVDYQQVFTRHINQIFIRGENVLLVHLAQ
Sequence of UniProt Q9H6V9 (Q9H6V9 whole entry, looked up): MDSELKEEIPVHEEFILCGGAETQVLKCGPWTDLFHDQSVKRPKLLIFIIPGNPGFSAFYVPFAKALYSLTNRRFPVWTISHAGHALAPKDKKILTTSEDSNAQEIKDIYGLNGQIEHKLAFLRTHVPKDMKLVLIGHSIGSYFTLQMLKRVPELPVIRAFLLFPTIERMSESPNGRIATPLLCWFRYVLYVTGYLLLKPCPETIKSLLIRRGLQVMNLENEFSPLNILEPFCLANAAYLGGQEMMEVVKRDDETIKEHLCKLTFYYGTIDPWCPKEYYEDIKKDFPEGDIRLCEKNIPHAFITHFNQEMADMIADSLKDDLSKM
Sequence of UniProt P46734 (P46734 whole entry, looked up): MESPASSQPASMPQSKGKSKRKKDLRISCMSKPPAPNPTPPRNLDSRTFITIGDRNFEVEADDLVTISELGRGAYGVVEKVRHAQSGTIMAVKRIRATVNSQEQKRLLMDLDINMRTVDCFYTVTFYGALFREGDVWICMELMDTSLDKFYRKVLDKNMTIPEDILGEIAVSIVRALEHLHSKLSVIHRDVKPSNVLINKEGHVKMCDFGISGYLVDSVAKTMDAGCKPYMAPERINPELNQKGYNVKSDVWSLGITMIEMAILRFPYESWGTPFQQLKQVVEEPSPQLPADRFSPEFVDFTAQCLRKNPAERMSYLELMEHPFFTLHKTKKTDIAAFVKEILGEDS
Sequence of UniProt Q14657 (Q14657 whole entry, looked up): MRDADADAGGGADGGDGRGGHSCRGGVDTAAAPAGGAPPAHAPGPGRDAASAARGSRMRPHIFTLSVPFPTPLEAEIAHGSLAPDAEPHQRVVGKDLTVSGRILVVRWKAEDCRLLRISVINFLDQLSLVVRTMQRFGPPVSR

On to KIF2A isoform 4 (UniProt O00139), for which the log2 fold change was -0.018 in assay [1]; -0.518 (active) with vorinostat; 0.044 with silmitasertib; -0.015 in assay [2]; -0.006 in the assay with entospletinib.
The like results for KRI1 (UniProt Q8N9T8) were, in that order, 0.085, -0.285 (active), -0.023, -0.007 and -0.07.
The corresponding values for KIF26A (UniProt Q9ULI4) are -0.01, -0.178, 0.068, -0.016 and 0.057.
The like results for MARCHF6 (UniProt O60337) were, in that order, 0, 0.057, -0.037, -0.06 and -0.028.
In the case of MAP2K1 (UniProt Q02750), the log2 fold change is -0.005 in assay [1]; -0.116 in the assay with vorinostat; 0.108 with silmitasertib; 0.006 in assay [2]; 0.03 with entospletinib.
The like results for MED17 (UniProt Q9NVC6) were, in that order, -0.051, -0.392 (active), -0.008, -0.006 and 0.083.
As for KPNA2 (UniProt P52292), the log2 fold change in assay [1] was -0.014; in the assay with vorinostat it was -0.376 (active); in the assay with silmitasertib it was 0.018; in assay [2] it was 0.009; with entospletinib, 0.019.
For LARS (UniProt Q9P2J5), the log2 fold change in assay [1] is -0.021; in the assay with vorinostat, -0.399 (active); in the assay with silmitasertib, 0.052; in assay [2] it was -0.003; in the assay with entospletinib it was 0.012.
The like results for LSM11 (UniProt P83369) were, in that order, 0.233, -0.027, 0.194, 0.014 and -0.02.
Turning to MBTPS1 (UniProt Q14703), the log2 fold change in assay [1] was 0.17; with vorinostat, 0.116; with silmitasertib, -0.023; in assay [2], -0.044; with entospletinib, 0.094.
The corresponding values for LRPPRC (UniProt P42704) are -0.004, -0.259 (active), 0.072, 0.023 and 0.035.
The corresponding values for LAGE3 (UniProt Q14657) are 0.045, -0.085, -0.016, -0.041 and -0.043.
The like results for MAP2K3 isoform 3 (UniProt P46734) were, in that order, -0.033, -0.577 (active), 0.149, 0.025 and 0.072.
KRAS (UniProt P01116): the log2 fold change is 0.033 in assay [1]; 0.129 with vorinostat; 0.022 in the assay with silmitasertib; -0.072 in assay [2]; -0.021 with entospletinib.
The like results for L3HYPDH (UniProt Q96EM0) were, in that order, 0.023, -0.31 (active), 0, -0.02 and -0.005.
On to KNSTRN (UniProt Q9Y448), for which the log2 fold change is -0.018 in assay [1]; -0.054 with vorinostat; 0 with silmitasertib; 0.057 in assay [2]; 0.02 in the assay with entospletinib.
The corresponding values for KIFC1 (UniProt Q9BW19) are 0.02, -0.898 (active), 0.03, -0.04 and -0.002.
The like results for MRPL12 (UniProt P52815) were, in that order, -0.07, 0.116, -0.023, 0 and -0.152.
As to MED12 isoform 2 (UniProt Q93074), the log2 fold change in assay [1] is 0.003; with vorinostat it was -0.466 (active); in the assay with silmitasertib, -0.044; in assay [2] it was -0.008; in the assay with entospletinib, -0.012.
The corresponding values for MAP1S (UniProt Q66K74) are 0.006, -0.242 (active), -0.004, -0.025 and 0.01.
As to KRR1 (UniProt Q13601), the log2 fold change in assay [1] was 0.013; with vorinostat, 0.02; with silmitasertib, 0.013; in assay [2], 0.101; with entospletinib, 0.011.
In the case of MBD2 (UniProt Q9UBB5), the log2 fold change was 0.018 in assay [1]; -0.244 (active) with vorinostat; 0.017 in the assay with silmitasertib; -0.022 in assay [2]; 0.022 in the assay with entospletinib.
The corresponding values for MMS22L (UniProt Q6ZRQ5) are 0.022, -0.508 (active), 0.016, 0.138 and 0.069.
Regarding LDAH isoform 2 (UniProt Q9H6V9), the log2 fold change in assay [1] was -0.017; in the assay with vorinostat it was -0.13; in the assay with silmitasertib, 0.064; in assay [2], 0.033; with entospletinib it was -0.029.
The corresponding values for MPP5 (UniProt Q8N3R9) are 0.015, 0.016, -0.1, 0 and 0.013.

(Values after the supplement of paper PMC10849652.)
